# MgrA DNA FP: S. aureus MgrA-DNA binding modulation | fluorescence polarization | actives 0.13% (n = 84,000) | AID 602314 | inhibition, % (no concentration beside the values); in the data active = inhibition above about 30%, passing the limit was not always enough;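 also: 0% = protein plus DNA without compound and 100% = DNA alone without protein; higher means less MgrA bound to DNA so lower polarization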
# Numbers without * were called inactive. The full list was thinned out, with hits kept by preference.
SMILES,MgrA DNA FP
Clc1ccc(NC2=NCCS2)cc1Cl,-1
O=[N+]([O-])c1ccc(N2CCCC2)c2nonc12,52*
O=[N+]([O-])c1ccc(N2CCCCC2)c2nonc12,16
CCN1CCC(NC2CCC(O)CC2)CC1 (configuration not stated),5
CC12CCC(=O)N1C1CCCCC1N2 (configuration not stated),-1
CC[n+]1c(-c2ccccc2)c2cc(N)ccc2c2ccc(N)cc21,58*
CN1C(=O)C(=C/C=C/c2ccccc2)C(=O)N(C)C1=O,9
CCOP(=S)(NC)OCC,1
C=C1C2CC[C@H]3[C@]4(C)C[C@H](OC5OC(CO)C(OS(=O)(=O)O)C(OS(=O)(=O)O)C5OC(=O)CC(C)C)C[C@@H](C(=O)O)[C@H]4CC[C@]3(C2)[C@H]1O (some centres not stated),4
COC(=O)C1=C(N)OC2=C(C(=O)CCC2)C12C(=O)Nc1ccccc12 (configuration not stated),0
